In PubChem BioAssay (EPA / NIEHS):
Calls of active or inactive are those of the source. The calls were made as follows: active = hit-call score of the fitted dose curve at least 0.9, where 1 is the maximum; inactive = score below 0.9.

Read-out: not listed separately
Assay: BSK_BE3C_SRB: Viability Assessment in the BioMAP Diversity Plus: BE3C Assay (AID 2283028);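 as to AC50: fitted both ways so AC50 may mark signal gain or loss versus DMSO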
Details: primary human bronchial epithelial cells
How it was run: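 Human bronchial epithelial primary cells in confluent culture, 24 h after chemical dosing; total protein by 0.1% SRB staining after 10% TCA fixation, read at 560 nm. Bidirectional fitting versus DMSO baseline.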

SMILES | outcome | AC50
CC1(C)C(C=C(Cl)Cl)C1C(=O)OCc1cccc(Oc2ccccc2)c1 (stereo not given) | inactive | 
CCN(Cc1c(F)cccc1Cl)c1c([N+](=O)[O-])cc(C(F)(F)F)cc1[N+](=O)[O-] |  | 8.78 µM (active)
COCCO | inactive | 
COc1c(Cl)ccc(Cl)c1C(=O)O | inactive | 
CCCN(CCC)C(=O)SCC | inactive | 
CCCCOC(=O)[C@@H](C)Oc1ccc(Oc2ccc(C(F)(F)F)cn2)cc1 | inactive | 
c1ccc2[nH]c(-c3cscn3)nc2c1 | inactive | 
COC(=O)c1ccccc1S(=O)(=O)NC(=O)Nc1nc(OC(F)F)cc(OC(F)F)n1 | inactive | 
CCCCCOC(=O)COc1cc(N2C(=O)C3=C(CCCC3)C2=O)c(F)cc1Cl | inactive | 
O=C(O)c1ccccc1 | inactive | 
CCCCCCC(C)OC(=O)COc1nc(F)c(Cl)c(N)c1Cl (stereo not given) | inactive | 
COC(=O)c1ccccc1C(=O)O | inactive | 
CCCOC(=O)NCCCN(C)C | inactive | 
CC(=O)[C@H]1CC[C@H]2[C@@H]3CCC4=CC(=O)CC[C@]4(C)[C@H]3CC[C@]12C | inactive | 
CCOC(=O)C(C)Oc1ccc(Oc2nc3ccc(Cl)cc3o2)cc1 (stereo not given) | inactive | 
C[C@]12CC[C@@H]3c4ccc(O)cc4C[C@@H](CCCCCCCCCS(=O)CCCC(F)(F)C(F)(F)F)[C@H]3[C@@H]1CC[C@@H]2O (stereo not given in full) | inactive | 
COC(=O)c1ccc(CNS(C)(=O)=O)cc1S(=O)(=O)NC(=O)Nc1nc(OC)cc(OC)n1 | inactive | 
COC(=O)c1cccc(C)c1S(=O)(=O)NC(=O)Nc1nc(OCC(F)(F)F)nc(N(C)C)n1 | inactive | 
CCOC(=O)c1ccc(O)cc1 | inactive | 
CCCCC(CC)COC(=O)c1ccccc1C(=O)O (stereo not given) | inactive | 
C=CCOC(Cn1ccnc1)c1ccc(Cl)cc1Cl (stereo not given) | inactive | 
O=C(c1ccccc1)C1CCCCC1 | inactive | 
CCOC(=O)COc1cc(-n2ncc(C(F)(F)F)c(C)c2=O)c(F)cc1Cl | inactive | 
O=C(Nc1ccc([N+](=O)[O-])cc1Cl)c1cc(Cl)ccc1O |  | 0.34 µM (active)
CCN(CC)C(=O)c1cccc(C)c1 | inactive | 
C#CCOC(=O)[C@@H](C)Oc1ccc(Oc2ncc(Cl)cc2F)cc1 | inactive | 
CC(C)CCCCCCc1ccc(O)cc1 |  | 36 µM (active)
COC(=O)c1c(Cl)nn(C)c1S(=O)(=O)NC(=O)Nc1nc(OC)cc(OC)n1 | inactive | 
CC(=O)S[C@@H]1CC2=CC(=O)CC[C@]2(C)[C@H]2CC[C@@]3(C)[C@@H](CC[C@@]34CCC(=O)O4)[C@H]12 | inactive | 
O=C(O)C1(C(=O)Nc2ccc(Cl)cc2Cl)CC1 | inactive | 

Read-out: Thrombomodulin, THBD (gene 7056)
Assay: BSK_3C_Thrombomodulin: BioMAP Diversity Plus: 3C Assay for Thrombomodulin Biomarker Activity (AID 2283029)
Details: primary human endothelial cells (HUVEC); actives raise or lower the signal
How it was run: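 Thrombomodulin ELISA, human primary HUVEC, 24 h post-dose; data fitted in both directions relative to DMSO.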

SMILES | outcome | AC50
CC1(C)C(C=C(Cl)Cl)C1C(=O)OCc1cccc(Oc2ccccc2)c1 (stereo not given) | inactive | 
CCN(Cc1c(F)cccc1Cl)c1c([N+](=O)[O-])cc(C(F)(F)F)cc1[N+](=O)[O-] | inactive | 
COCCO | inactive | 
COc1c(Cl)ccc(Cl)c1C(=O)O | inactive | 
CCCN(CCC)C(=O)SCC | inactive | 
CCCCOC(=O)[C@@H](C)Oc1ccc(Oc2ccc(C(F)(F)F)cn2)cc1 | inactive | 
c1ccc2[nH]c(-c3cscn3)nc2c1 | inactive | 
COC(=O)c1ccccc1S(=O)(=O)NC(=O)Nc1nc(OC(F)F)cc(OC(F)F)n1 | inactive | 
CCCCCOC(=O)COc1cc(N2C(=O)C3=C(CCCC3)C2=O)c(F)cc1Cl | inactive | 
O=C(O)c1ccccc1 | inactive | 
CCCCCCC(C)OC(=O)COc1nc(F)c(Cl)c(N)c1Cl (stereo not given) | inactive | 
COC(=O)c1ccccc1C(=O)O | inactive | 
CCCOC(=O)NCCCN(C)C | inactive | 
CC(=O)[C@H]1CC[C@H]2[C@@H]3CCC4=CC(=O)CC[C@]4(C)[C@H]3CC[C@]12C | inactive | 
CCOC(=O)C(C)Oc1ccc(Oc2nc3ccc(Cl)cc3o2)cc1 (stereo not given) | inactive | 
C[C@]12CC[C@@H]3c4ccc(O)cc4C[C@@H](CCCCCCCCCS(=O)CCCC(F)(F)C(F)(F)F)[C@H]3[C@@H]1CC[C@@H]2O (stereo not given in full) | inactive | 
COC(=O)c1ccc(CNS(C)(=O)=O)cc1S(=O)(=O)NC(=O)Nc1nc(OC)cc(OC)n1 | inactive | 
COC(=O)c1cccc(C)c1S(=O)(=O)NC(=O)Nc1nc(OCC(F)(F)F)nc(N(C)C)n1 | inactive | 
CCOC(=O)c1ccc(O)cc1 | inactive | 
CCCCC(CC)COC(=O)c1ccccc1C(=O)O (stereo not given) | inactive | 
C=CCOC(Cn1ccnc1)c1ccc(Cl)cc1Cl (stereo not given) | inactive | 
O=C(c1ccccc1)C1CCCCC1 | inactive | 
CCOC(=O)COc1cc(-n2ncc(C(F)(F)F)c(C)c2=O)c(F)cc1Cl | inactive | 
O=C(Nc1ccc([N+](=O)[O-])cc1Cl)c1cc(Cl)ccc1O |  | 0.148 µM (active)
CCN(CC)C(=O)c1cccc(C)c1 | inactive | 
C#CCOC(=O)[C@@H](C)Oc1ccc(Oc2ncc(Cl)cc2F)cc1 | inactive | 
CC(C)CCCCCCc1ccc(O)cc1 |  | 20 µM (active)
COC(=O)c1c(Cl)nn(C)c1S(=O)(=O)NC(=O)Nc1nc(OC)cc(OC)n1 | inactive | 
CC(=O)S[C@@H]1CC2=CC(=O)CC[C@]2(C)[C@H]2CC[C@@]3(C)[C@@H](CC[C@@]34CCC(=O)O4)[C@H]12 | inactive | 
O=C(O)C1(C(=O)Nc2ccc(Cl)cc2Cl)CC1 | inactive | 
